For 89 compounds, activity, negative = inhibition and Potency results are on record in PubChem BioAssay AID504332 (National Center for Advancing Translational Sciences (NCATS), 2011).

“And” between values parts separate entries of the source, which are not always exact repeats. Identical values can stand only once. Among all 350,000 compounds or so, about 31,000 (8.9%) were called active. Roughly 15% stayed inconclusive and do not appear here. Calls come from the whole dose curve; as a rule, active = well fitted inhibition curve with a large enough effect; inconclusive = small, poorly fitted or top-dose-only effect; inactive = no such curve, though single readings can be large or run the other way. The entries come from a sample that favours actives as a whole. Where a call stands in place of a potency, no number is given. Where a structure was tested more than once in an assay, its records may differ in their call.
Potency is the fitted concentration of half-maximal effect.

Chain of Histone-lysine N-methyltransferase EHMT2 (Homo sapiens) (Q96KQ7 913-1193 limits assumed): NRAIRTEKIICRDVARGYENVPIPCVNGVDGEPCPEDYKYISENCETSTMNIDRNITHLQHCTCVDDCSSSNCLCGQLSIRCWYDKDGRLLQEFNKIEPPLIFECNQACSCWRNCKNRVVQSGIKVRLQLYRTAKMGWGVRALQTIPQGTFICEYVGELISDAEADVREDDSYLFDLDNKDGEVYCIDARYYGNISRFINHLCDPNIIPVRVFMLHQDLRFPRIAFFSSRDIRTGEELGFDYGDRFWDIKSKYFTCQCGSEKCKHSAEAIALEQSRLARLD

The assay addresses Histone-lysine N-methyltransferase EHMT2 (Homo sapiens) (UniProt Q96KQ7). The assay is described as follows: qHTS Assay for Inhibitors of Histone Lysine Methyltransferase G9a. Note: nearly all actives have a fitted effect of over 75% in size. As to conditions: G9a H3K9 monomethylation, AlphaScreen, 2 h; series mostly up to 59 µM. Put shortly: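 AlphaScreen detection with an anti-monomethyl H3K9 antibody quantified product after a 2 h room-temperature reaction containing 500 nM biotinylated H3K9 peptide, 20 µM SAM and 20 nM enzyme, which had been preincubated 15 min with compound.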
Background: qHTS replaces the single test concentration by a dilution series.
For the compound `O=C(CSc1nc2ccccc2c(=O)n1CCCO)NC1CC1`, the activity, negative = inhibition is -11.2% [at 2.33 µM] (inactive).
On to `CCOC(=O)c1cc(-c2ccc(OC)c(S(=O)(=O)Nc3ccc(OC)cc3OC)c2)on1`, for which the Potency result is “inactive”.
Turning to `CCc1ccccc1S(=O)(=O)Cc1ccc(C(=O)NCCc2ccccc2)o1`, the activity, negative = inhibition was 21.5% [at 102 µM] (inactive).
For the compound `CCOC(=O)c1c(NC(=O)C2CCN(S(=O)(=O)c3ccc(Cl)cc3)CC2)sc2c1CCCC2`, the Potency entry is “inactive”.
For the compound `CCOC(=O)CSc1nc2ccc(C)cc2[nH]1`, the Potency result was “inactive”.
As for `CCCn1c(C)cc(-c2csc(NC(=O)CCc3nc4ccccc4c(=O)[nH]3)n2)c1C`, the Potency was 25.1 µM (active).
For `Cc1cccc2cc(CN(Cc3cccs3)C(=S)NCc3ccco3)c(=O)[nH]c12`, the Potency entry was “inactive”.
For the compound `CCCn1nc(NC(=O)C(C)C)c2cc3cc(OC)ccc3nc21`, the Potency entry is “inactive”.
As to `CCN(CC)S(=O)(=O)c1ccc(CNC(=O)CN2C(=O)NC3(CCc4ccccc43)C2=O)cc1` (centres undefined), the Potency is 28.2 µM (active).
On to `COc1ccc(NC(=O)ON=C2c3ccccc3-c3ccccc32)cc1`, for which the Potency was 25.1 µM (active).
Turning to `CCc1cc(-c2nnc(SCC(=O)NC3CC3)n2C)cs1`, the activity, negative = inhibition is 87.8% [at 102 µM] (inactive).
Turning to `Cn1cnc([N+](=O)[O-])c1Sc1ccccc1`, the Potency result was “inactive”.
For `COc1ccc(CC(=O)N2CC(=O)Nc3ccc(Br)cc3C2c2ccc(F)cc2)cc1OC` (centres undefined), the Potency entry was “inactive”.
With `O=C1NC(c2cccc(Cl)c2)Nc2ccccc21` (centres undefined), the Potency entry was “inactive”.
Take `Cc1csc(NC(=O)CSc2ccc(-c3ccc(F)cc3)nn2)n1`: the Potency entry is “inactive”.
On to `CC(=O)CCC(=O)c1ccc2ccccc2c1`, for which the Potency result is “inactive”.
With `CC1=C(C/C=C(\C)CCCC(C)CCCC(C)CCCC(C)C)C(=O)c2ccccc2C1=O` (centres undefined), the Potency entry was “inactive and 14.1 µM (active)”.
`CC(NC(=S)NC1CCCCC1)C(c1ccccc1)N1CCOCC1` (centres undefined): the activity, negative = inhibition is 2.9% [at 102 µM] (inactive).
Regarding `CC(C)c1ccccc1OCC(O)CN(CC(O)COc1cccc2ccccc12)C(C)C` (centres undefined), the Potency result was “inactive”.
For the compound `COc1ccccc1CSc1nc2ccccc2[nH]1`, the Potency result is “inactive”.
For the compound `Cc1ccc(C)c(NC(=O)CCC(=O)NNC(=O)c2cccs2)c1`, the Potency result was “inactive”.
Turning to `CCS(=O)(=O)N1CCc2cc(C(=O)NCc3ccc(OC)cc3)ccc21`, the Potency result is “inactive”.
For `CCN(C(=O)CSc1ncnc2sccc12)c1c(N)n(Cc2ccccc2)c(=O)[nH]c1=O`, the Potency result was “inactive”.
With `CC(C)CC(=O)NCC(c1ccc2c(c1)OCO2)N1CCN(c2ccc(F)cc2)CC1` (centres undefined), the Potency entry is “inactive”.
The same measure, in the same setting: with `CN(C)CCOC1c2ccccc2-c2ccccc21` the figure was 22.4 µM (active).
For `Cc1cc(OCC(=O)NCC2(N(C)C)CCCCC2)cc(C)c1Cl`, the Potency result is “inactive”.
On to `Cc1cccc(NC(=S)NCCN(C2CCCCC2)C2CCCC2)c1`, for which the Potency result was “inactive”.
For the compound `Cc1ccc(S(=O)(=O)NCC(=O)Nc2ccc3c(c2)OCCO3)cc1`, the Potency result is “inactive”.
With `CCOC(=O)c1cc(C(=O)Nc2ccc(S(=O)(=O)Nc3ccc(OC)cc3)cc2)nn1C`, the activity, negative = inhibition was 2.94% [at 102 µM] (inactive).
As for `Cc1ccc2nc(-c3ccncc3)cc(C(=O)Nc3ccc4c(c3)OCCO4)c2c1`, the Potency entry is “inactive”.
As for `N#C/C(=C\c1ccccc1C(F)(F)F)C(=O)Nc1ccccc1F`, the Potency result is “inactive”.
Regarding `Nc1ccc(S(=O)(=O)NC(=O)c2ccccc2)cc1`, the Potency result is “inactive”.
On the same count and under the same terms, with `COc1ccc(OCC(=O)NNC(=O)c2cccc(C)c2)cc1` the entry was “inactive”; with `COc1cccc(NC(=O)CSc2nnc(-c3cccnc3)o2)c1`, “inactive”.
Same read-out and setting: with `CN1/C(=c2/s/c(=C3/C(=O)N(c4ccccc4)NC3=Nc3ccccc3)n(C)c2=O)C(C)(C)c2ccccc21` the figure was 10 µM (active).
For `Cc1cc2ccccc2n2c(SCC(=O)N3CCN(C(=O)c4ccco4)CC3)nnc12`, the Potency result was “inactive”.
Regarding `O=C(Nc1ccccc1)Nc1ccccc1C(=O)NCc1ccco1`, the activity, negative = inhibition was 0.665% [at 12.7 µM] (inactive).
In the case of `Cc1cc(OCCN2CCCC2)ccc1C(C)C`, the Potency is 8.91 µM (active).
As for `COc1ccc(Cc2nnc(NS(=O)(=O)Cc3ccccc3)s2)cc1`, the Potency result is “inactive”.
On the same count and under the same terms, with `COc1cc(C(=O)Nc2ncccc2C)ccc1OCC(=O)N1CCOCC1` the entry was “inactive”.
Take `CC1CCN(C(=S)c2cccc(O)c2)CC1`: the Potency is 14.1 µM (active).
With `O=C(Cc1cccs1)NCc1cccc(C(F)(F)F)c1`, the Potency result was “inactive”.
With `CCCc1cc(=O)[nH]c2nnc(SCC(=O)Nc3nnc(SCC)s3)n12`, the activity, negative = inhibition is -30.1% [at 102 µM] (inactive).
Turning to `CC(C)c1ccc(NC(=O)c2cc(S(=O)(=O)N3CCc4ccccc4C3)ccc2F)cc1`, the Potency was 25.1 µM (active).
The same measure, in the same setting: with `CNC(=S)N1N=C(c2ccccc2)CC1c1ccc(Br)cc1` (centres undefined) the entry was “inactive”.
`CCCN(CC1CC1)C(=S)NC(=O)c1ccccc1Br`: the Potency entry is “inactive”.
With `O=C(CCNS(=O)(=O)c1ccccc1C(F)(F)F)Nc1ccncc1`, the activity, negative = inhibition was -8.2% [at 12.7 µM] (inactive).
Turning to `COc1cc(C(=O)OCc2ccc([N+](=O)[O-])cc2)cc(OC)c1OC`, the activity, negative = inhibition was 14.7% [at 102 µM] (inactive).
As to `c1cc(-c2nn[nH]n2)ccc1CN1CCCCC1`, the activity, negative = inhibition is -40.3% [at 102 µM] (inactive).
On to `CN(C)c1ccc(/C=N/NC(=O)c2ccc(Cn3cc(Br)cn3)o2)cc1`, for which the Potency was 39.8 µM (active).
`Cc1cc(=O)n2nc(N3CCCC(C(=O)NCc4cccc(Cl)c4)C3)sc2n1` (centres undefined): the Potency entry is “inactive”.
Take `Cc1ccc(Cl)cc1NC(=O)CSc1nc2ccccc2nc1Cc1ccccc1`: the Potency result was “inactive”.
For `COc1ccc(-c2nc(Cn3c(=O)cc(C)c4c(C)nn(-c5ccccc5)c43)c(C)o2)cc1OC`, the Potency entry is “inactive”.
With `Oc1cc2c(cc1O)CN(C(=S)NCCc1ccc(Cl)cc1)CCC2`, the Potency was 3.55 µM (active) and 2 µM (active) and 4.74 µM (active).
Take `CCc1ccc(N2C(=O)CN(S(=O)(=O)CC)CC2(C)C(=O)NC2CCCCC2)cc1` (centres undefined): the Potency result was “inactive”.
`COc1ccccc1C(=O)NN1C(=O)C2C3C=CC(O3)C2C1=O` (centres undefined): the Potency is 35.5 µM (active).
Still for that read-out and setting: with `CCCCN(C1CCS(=O)(=O)C1)S(=O)(=O)c1ccc(C(C)C)cc1` (centres undefined) the entry was “inactive”; with `COc1ccc(N=Nc2ccc(O)c(P(=O)(c3ccccc3)c3ccccc3)c2)cc1`, “inactive”; with `COc1ccccc1C(=O)Nc1c(C(=O)Nc2ccc(C)cc2)oc2ccccc12`, “inactive”.
`CC(=O)Nc1cccc(NC(=O)CSc2cn(CC(=O)N3CCCC3)c3ccccc23)c1`: the Potency result is “inactive”.
In the case of `CCN(CCO)C(=S)Nc1cc(C(=O)OC)ccc1C(=O)OC`, the Potency result is “inactive”.
On the same count and under the same terms, the value for `CCC(C)C(N=C1NS(=O)(=O)c2ccccc21)C(=O)N1CCC(C)CC1` (centres undefined) was “inactive”; that for `C=C(C)C1CC=C(C)/C(=N\NC(=O)CNc2ccccc2OC)C1` (centres undefined) was 35.5 µM (active).
Still for that read-out and setting: with `COc1ccc(S(=O)(=O)c2c(Nc3ccc(C)cc3)sc(C(=O)c3ccc(C)cc3)c2N)cc1` the entry was “inactive”.
For the compound `COc1ccc(S(=O)(=O)NCc2ccc(C(=O)N(C)Cc3ccco3)cc2)cc1`, the Potency entry is “inactive”.
Take `COc1ccc(CCNc2ncnc3onc(-c4ccc(Cl)cc4)c23)c(OC)c1`: the Potency entry is “inactive”.
As to `Cc1ccc(C)c(S(=O)(=O)N2CCN(CC(=O)Nc3ccc([N+](=O)[O-])cc3)CC2)c1`, the Potency result was “inactive”.
For the compound `CCOc1ccc2oc(C(=O)N(CC)CC(=O)Nc3ccc(NC(C)=O)cc3)c(C)c2c1`, the activity, negative = inhibition was -40.2% [at 12.7 µM] (inactive).
As to `CCn1c(=O)n(CC)c2cc(N3CCCC3)c(NC(=O)c3ccccc3Br)cc21`, the Potency was 44.7 µM (active).
On the same count and under the same terms, the value for `COc1ccc(NC(=O)COCc2cc(-c3ccco3)on2)cc1` was “inactive”.
Take `Cc1cc(C)cc(NC(=O)C(c2ccccc2)N2CCN(CC(=O)N3CCCC3)CC2)c1` (centres undefined): the Potency was 50.1 µM (active).
Consider `O=C(Nc1ccc(Cl)cc1)Nc1ccc(C(=O)N2CCOCC2)cc1`, for which the Potency entry is “inactive”.
For `Cc1ccccc1C(=O)Nc1nnc(S(=O)(=O)N(C)c2ccc(Cl)cc2)s1`, the Potency entry was “inactive”.
For `CCc1nn(CCCC(=O)NCc2ccc(C)cc2)c(=O)c2cc3occc3n12`, the Potency entry is “inactive”.
On to `CCc1noc(C)c1C(=O)N1CCN(S(=O)(=O)c2cccc(C(F)(F)F)c2)CC1`, for which the activity, negative = inhibition was 9.9% [at 12.7 µM] (inactive).
In the case of `COc1cc(C(=O)NCCc2csc3nc(-c4ccccc4C)nn23)cc(OC)c1OC`, the Potency entry was “inactive”.
Take `Cc1ccnc(NS(=O)(=O)c2ccc(NC(=O)c3oc4ccc(F)cc4c3C)cc2)n1`: the activity, negative = inhibition was 6.53% [at 0.501 µM] (inactive).
For the compound `CCC(C)(C)NC(=O)C(c1ccc(OC)cc1)N(C(=O)CCC(=O)Nc1cc(C)on1)c1ccc(OC)cc1OC` (centres undefined), the activity, negative = inhibition is -5.95% [at 102 µM] (inactive).
As for `Cc1csc(NC(=O)C2=COCCO2)n1`, the Potency entry was “inactive”.
The same measure, in the same setting: with `CC(=O)N1CCc2cc(S(=O)(=O)NC(Cc3ccccc3)C(=O)NCc3ccc(C)cc3)ccc21` (centres undefined) the entry was “inactive”; with `Cc1ccccc1Nc1nc(N)nc(COC(=O)CCC(=O)c2ccc(F)cc2)n1`, “inactive”; with `Cc1ccc(NC(=O)c2ccccn2)cc1S(=O)(=O)N1CCOCC1`, “inactive”.
For `Cc1ccc2nc(COc3ccccc3NC(=O)Nc3ccc(F)c(Cl)c3)cc(=O)n2c1`, the Potency result is “inactive”.
Consider `O=C(c1ccncc1)N1CCN(c2ccc3ccccc3n2)CC1`, for which the activity, negative = inhibition was 25% [at 12.7 µM] (inactive).
With `Cc1ccc(OC(=O)c2cncc(Br)c2)c(C)c1`, the Potency result is “inactive”.
Same read-out and setting: the value for `COc1ccc(/C=C2/C(=O)N(c3ccccc3)N=C2C)c(OC)c1` was 20 µM (active).
As to `O=C(COC(=O)CCCN1C(=O)c2cccc3cccc(c23)C1=O)NC1CCS(=O)(=O)C1` (centres undefined), the Potency result is “inactive”.
As to `Cc1ccc(C(=O)N/C(=C/c2ccco2)C(=O)NCCc2c[nH]c3ccccc23)cc1C`, the Potency entry is “inactive”.
On to `COc1ccccc1C(=O)Nc1ccc(OCC(=O)N2CCCCC2)cc1`, for which the activity, negative = inhibition is 11.7% [at 2.33 µM] (inactive).
